Bioassay records as filed in PubChem BioAssay.
Most compounds without a hit are left out; they make up all but 19% or so of the library.
HepG2 tox = counter-screen for TGF-b inhibitors: cytotoxicity in HepG2 cells. HepG2 CAGA-GFP viability, ATP luminescence, 18 h. 410,000 compounds, 0.76% hits. Potency, µM (series often up to 46.1 µM), without a hit: at the highest dose activity change, negative = cytotoxicity, hits mostly cytotoxic. AID 588856; note: potency is the fitted concentration of half-maximal effect
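CellTiter-Glo luminescence gave cytotoxicity after 18 hours at 37 degrees C. The cells were HepG2 CAGA-GFP in 1% FBS DMEM, stimulated with 500 pg/mL TGF-beta after compound addition. %Activity was normalised to no-cell wells (complete cell-killing) and DMSO (no toxicity), and curves were fitted and classified.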
DT40 TDP1 no CPT = qHTS for Inhibitors of human tyrosyl-DNA phosphodiesterase 1 (TDP1): qHTS in cells in absence of CPT; DT40 Tdp1-/- hTDP1 cells, no CPT, ATP luminescence, 48 h; Potency, µM (titrated, usually from 46.2 µM), for the others: at the top dose activity change, negative = growth inhibition, actives largely listed as inhibitors; 420,000 compounds, 15% hits; AID 686978, 2013; note: potency is the fitted concentration of half-maximal effect; % is set by controls: 0 for no effect and ±100 for the full control effect; nearly all actives have a fitted effect of over 55% in size
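Seeded 400 DT40-hTDP1 cells/well (vehicle DMSO, no 20 nM CPT); pinned compounds; ≥48 hr at 37 °C; CellTiter-Glo luminescence as viability measure.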
TGFb inhibitor = TGF-b pathway inhibition | AID 588855 | Potency, µM (top dose mostly 46.1 µM), for inactives: at the highest dose activity, negative = inhibition, usual class: inhibitors | HepG2 CAGA-GFP TGF-b/SMAD3 reporter, GFP fluorescence, 18 h; TGF-beta stimulated, 500 pg/mL final | 410,000 compounds, 1.2% hits; note: potency is the fitted concentration of half-maximal effect; % is set by controls: 0 for no effect and ±100 for the full control effect; nearly all actives have a fitted effect of over 65% in size
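HEPG2 CAGA-GFP, 1000 cells/well; 2 h settle, 37 C; cpd via pin tool; TGF-b 500 pg/mL final; 18 h, 37 C; GFP imaging ex488/em500-530; %Activity normalised to -TGF-b and +DMSO controls; CRC fit, curve class.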
TDP1 inh = inhibitors of human tyrosyl-DNA phosphodiesterase TDP1 | recombinant TDP1, AlphaScreen DNA substrate cleavage | Potency, µM (titrated, usually from 130 µM), for inactives: at the highest dose activity change, negative = inhibition, actives largely listed as inhibitors | 350,000 compounds, 0.28% hits | AID 485290; note: potency is the fitted concentration of half-maximal effect; % is set by controls: 0 for no effect and ±100 for the full control effect; nearly all actives have a fitted effect of over 40% in size
Target sequence (Q9NUW8 whole entry, looked up): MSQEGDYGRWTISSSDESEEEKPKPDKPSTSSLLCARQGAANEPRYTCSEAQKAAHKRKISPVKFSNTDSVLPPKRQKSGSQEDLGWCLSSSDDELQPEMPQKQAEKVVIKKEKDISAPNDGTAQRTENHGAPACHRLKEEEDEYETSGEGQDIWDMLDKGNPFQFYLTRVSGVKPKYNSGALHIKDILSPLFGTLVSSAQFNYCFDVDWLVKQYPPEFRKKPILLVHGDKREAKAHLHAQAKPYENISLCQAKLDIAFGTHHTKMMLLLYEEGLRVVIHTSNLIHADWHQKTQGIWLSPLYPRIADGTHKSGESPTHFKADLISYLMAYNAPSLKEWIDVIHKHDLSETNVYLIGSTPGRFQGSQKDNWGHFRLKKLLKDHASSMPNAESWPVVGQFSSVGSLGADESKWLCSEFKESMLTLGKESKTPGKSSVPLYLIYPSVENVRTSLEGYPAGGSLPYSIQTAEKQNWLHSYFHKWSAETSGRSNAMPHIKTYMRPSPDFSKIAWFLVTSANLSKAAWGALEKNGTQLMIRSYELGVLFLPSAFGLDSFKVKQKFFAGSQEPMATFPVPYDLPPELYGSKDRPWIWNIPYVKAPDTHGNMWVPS
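Tdp1 1 nM final; 15 min RT w/ cpd; substrate 15 nM, 5 min; beads 10 ug/ml, 10 min; AlphaScreen read. Neg ctrl: no enzyme.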
DT40 TDP1 CPT = DT40-hTDP1 cell growth loss with CPT; chicken DT40 Tdp1-/-;hTDP1 cells + 20 nM CPT, ATP luminescence, 48 h; Potency, µM (top dose mostly 46.2 µM), without a hit: top-dose activity change, negative = growth inhibition, usual class: inhibitors; 420,000 compounds, 12% hits; note: potency is the fitted concentration of half-maximal effect; % is set by controls: 0 for no effect and ±100 for the full control effect; nearly all actives have a fitted effect of over 55% in size
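Chicken DT40 Tdp1-/- cells complemented with human TDP1, 400 cells/well, exposed to compounds plus 20 nM camptothecin for at least 48 h at 37 C; viability read as ATP content by CellTiter-Glo luminescence.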
IL1B secr inh = inflammasome signaling inhibition, IL-1 beta readout | THP-1 LPS/ATP IL-1B secretion, AlphaLISA, 16 h; stronger effect = lower value | activity change, % at 57.5 µM | 360,000 compounds, 4.7% hits; in the data active = activity change below about -50%; inconclusive = mostly about -30% to -49%; note: % is set by controls: 0 for no effect and ±100 for the full control effect
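Secreted IL-1B measured by AlphaLISA bead assay after 16 h compound exposure of THP-1 cells; compounds (final up to 57.5 uM) added 1 h before LPS (250 ng/mL) and ATP (1.25 mM) stimulation; lower signal means less secretion.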
The depositor's hits bear a star; [ ] = dose if it differs, or a comment. Unless noted, calls come from the whole dose curve; as a rule, active = well fitted curve in the direction sought with a large enough effect; inconclusive = small, poorly fitted or top-dose-only effect, or another doubt; inactive = no such curve, though single readings can be large; an effect the other way counts as inactive or inconclusive.

Results for CC(C)c1ccc(NC(=O)C(=O)c2cn(CC(=O)N3CCCCC3)c3ccccc23)cc1 ?
HepG2 tox: -11.6%; DT40 TDP1 no CPT: inconclusive; TGFb inhibitor: 2.5%; TDP1 inh: 5.3%; DT40 TDP1 CPT: inconclusive; IL1B secr inh: 0.0

How did CCN(CC)CCn1c(=S)[nH]c2cc(C(=O)N3CC=C(c4ccccc4)CC3)ccc2c1=O do in these assays?
TDP1 inh: 0.0%

How did C[C@@H]1COc2cc(N(C)CCO)ccc2S(=O)(=O)N1 do in these assays?
DT40 TDP1 no CPT: -3.7%; DT40 TDP1 CPT: -21.1%; IL1B secr inh: 21.1

What do the screens show for `O=C(c1cnn2c1NC(c1ccc(Br)cc1)CC2C(F)(F)F)N1CCN2CCCC2C1` (configuration not stated)?
HepG2 tox: -44.4%; DT40 TDP1 no CPT: inconclusive; TGFb inhibitor: inconclusive; TDP1 inh: 2.1%; DT40 TDP1 CPT: 18.4µM*; IL1B secr inh: -7.2

What do the screens show for `CCOC(=O)c1c(C)[nH]c(CCC(=O)NCc2cc(OC)c(OC)c(OC)c2)c1C`?
HepG2 tox: -15.4%; DT40 TDP1 no CPT: inconclusive; TGFb inhibitor: 0.0%; TDP1 inh: 0.0%; DT40 TDP1 CPT: inconclusive

How did CCc1nn2c(=O)cc(COC(=O)COc3ccc(OC)cc3)nc2s1 do in these assays?
HepG2 tox: -16.0%; DT40 TDP1 no CPT: 7.3%; TGFb inhibitor: -29.5%; TDP1 inh: 5.8%; DT40 TDP1 CPT: -27.6%

What do the screens show for `CCc1cc2c(Nc3ccc(O)cc3)nc(C)nc2s1`?
HepG2 tox: -22.7%; DT40 TDP1 no CPT: -20.3%; TGFb inhibitor: -7.1%; TDP1 inh: 6.3%; DT40 TDP1 CPT: -26.7%; IL1B secr inh: 15.0

Results for CC(C)(C)OC(=O)N1CCC(c2c(C(=O)NCCN3CCc4ccccc4C3)cnn2-c2ccc(F)cc2)CC1 ?
HepG2 tox: -55.9%; DT40 TDP1 no CPT: inconclusive; TGFb inhibitor: inconclusive; TDP1 inh: 5.3%; DT40 TDP1 CPT: inconclusive

What do the screens show for `Cc1nc2cnc(Nc3ccccc3)nc2n(C2CC2)c1=O`?
DT40 TDP1 no CPT: -19.7%; DT40 TDP1 CPT: 2.2%

How did Cc1ccc(S(=O)(=O)c2cn(CC(=O)Nc3ccc4c(c3)OCO4)c3ccc(F)cc3c2=O)cc1 do in these assays?
HepG2 tox: -3.8%; DT40 TDP1 no CPT: -29.6%; TGFb inhibitor: inconclusive; TDP1 inh: -1.3%; DT40 TDP1 CPT: -26.5%

What do the screens show for `COc1ccc(CCn2c(-n3nc(C)cc3C)nc3c2c(=O)[nH]c(=O)n3C)cc1`?
HepG2 tox: -27.5%; DT40 TDP1 no CPT: 1.64µM*; TGFb inhibitor: -2.3%; DT40 TDP1 CPT: 1.84µM*; IL1B secr inh: 48.6

What do the screens show for `COC(=O)CSc1nc2cc(C)ccc2cc1C#N`?
HepG2 tox: 7.0%; DT40 TDP1 no CPT: 16.4µM*; TGFb inhibitor: 17.8%; TDP1 inh: 0.0%; DT40 TDP1 CPT: 18.4µM*; IL1B secr inh: 0.0

How did O=C(C1CC1)N1CCc2cc(S(=O)(=O)N(CCO)Cc3ccccc3)ccc21 do in these assays?
HepG2 tox: -1.0%; DT40 TDP1 no CPT: 23.1µM*; TGFb inhibitor: -17.3%; TDP1 inh: 8.5%[56.1 µM]; DT40 TDP1 CPT: inconclusive; IL1B secr inh: -7.6

What do the screens show for `CC(C)c1c(C(=O)NCCN2CCOCC2)cnn1-c1nccc(-c2ccco2)n1`?
DT40 TDP1 no CPT: -14.8%; DT40 TDP1 CPT: 4.9%

Results for COc1ccccc1CN(Cc1ccco1)c1cnc(S(C)(=O)=O)nc1C(=O)Nc1ccccc1Cl ?
HepG2 tox: 1.8%; DT40 TDP1 no CPT: inconclusive; TGFb inhibitor: -2.4%; TDP1 inh: -0.5%; DT40 TDP1 CPT: inconclusive

How did OC[C@@H]1CCCN1Cc1cn(-c2ccccc2)nc1-c1ccc2c(c1)OCO2 do in these assays?
HepG2 tox: -28.0%; DT40 TDP1 no CPT: inconclusive; TGFb inhibitor: -17.8%; TDP1 inh: 2.7%; DT40 TDP1 CPT: inconclusive; IL1B secr inh: inconclusive

Results for N#Cc1cc2sc3nnc(-c4ccncc4)n3c2cc1C#N ?
HepG2 tox: 6.3%; DT40 TDP1 no CPT: 10.3µM*; TGFb inhibitor: -14.9%; TDP1 inh: 8.7%; DT40 TDP1 CPT: inconclusive; IL1B secr inh: -83.3*

How did CC(C)CC(=O)Nc1ccc(C(=O)OCc2cc(=O)n3nc(C(C)C)sc3n2)cc1 do in these assays?
HepG2 tox: 0.9%; DT40 TDP1 no CPT: -17.1%; TGFb inhibitor: 8.4%; TDP1 inh: 8.8%; DT40 TDP1 CPT: -29.2%

What do the screens show for `CCOc1ccc(C2C(C#N)=C(C)NC3=C2C(=O)c2ccccc23)cc1` (configuration not stated)?
HepG2 tox: -3.2%; DT40 TDP1 no CPT: 14.6µM*; TGFb inhibitor: 0.0%; TDP1 inh: 12.3%; DT40 TDP1 CPT: 20.6µM*; IL1B secr inh: 7.4

Results for CC(C)Oc1cccc(C(=O)C2CCCN(C(=O)c3noc4c3CCCC4)C2)c1 (configuration not stated) ?
HepG2 tox: -27.1%; DT40 TDP1 no CPT: 20.6µM*; TGFb inhibitor: -23.2%; DT40 TDP1 CPT: 18.4µM*; IL1B secr inh: -6.7

What do the screens show for `CC(C)c1ccc(OCC(=O)NCc2n[nH]c(=O)c3ccccc23)cc1`?
HepG2 tox: 0.2%; DT40 TDP1 no CPT: inconclusive; TGFb inhibitor: 5.6%; TDP1 inh: 39.8µM*; DT40 TDP1 CPT: inconclusive; IL1B secr inh: 30.4

Results for CCc1ccc(C(=O)CC2(O)C(=O)N(CN3CCOCC3)c3ccccc32)cc1 (configuration not stated) ?
HepG2 tox: -12.0%; DT40 TDP1 no CPT: inconclusive; TGFb inhibitor: inconclusive; TDP1 inh: 5.9%; DT40 TDP1 CPT: -7.3%; IL1B secr inh: 29.8

What do the screens show for `Oc1ccccc1-c1cc(C(F)(F)C(F)F)[nH]n1`?
HepG2 tox: -36.3%; DT40 TDP1 no CPT: inconclusive; TGFb inhibitor: 11.2µM*; TDP1 inh: 1.1%; DT40 TDP1 CPT: inconclusive; IL1B secr inh: -4.7

Results for Cc1ccc(S(=O)(=O)N(C)c2ccc(OCc3cccc(C)c3)cc2)cc1 ?
HepG2 tox: -2.6%; DT40 TDP1 no CPT: 18.4µM*; TGFb inhibitor: -20.1%; TDP1 inh: -0.2%; DT40 TDP1 CPT: inconclusive; IL1B secr inh: 0.0
